Inconclusive results are not listed. Active and inactive are the calls of the source. Unless noted, calls come from the whole dose curve; as a rule, active = well fitted curve in the direction sought with a large enough effect; inconclusive = small, poorly fitted or top-dose-only effect, or another doubt; inactive = no such curve, though single readings can be large; an effect the other way counts as inactive or inconclusive.
Columns and labels:
[1] = biological target: Tumor necrosis factor (Homo sapiens) (UniProt P01375); assay: qHTS assay to identify small molecules that stimulate Tumor Necrosis Factor-alpha (TNF-alpha) secretion (AID 651757; active = well fitted curve in the direction sought with a large enough effect in the signal ratio; the % refers to the signal ratio; note: 0% is about no effect)
Sequence of Tumor necrosis factor (Homo sapiens) (P01375 whole entry, looked up): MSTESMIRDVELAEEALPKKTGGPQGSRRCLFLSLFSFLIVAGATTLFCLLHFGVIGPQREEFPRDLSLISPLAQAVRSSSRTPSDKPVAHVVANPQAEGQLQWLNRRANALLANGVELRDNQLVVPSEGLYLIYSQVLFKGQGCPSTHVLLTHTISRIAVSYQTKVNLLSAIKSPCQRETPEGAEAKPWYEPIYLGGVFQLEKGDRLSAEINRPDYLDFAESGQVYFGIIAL
In short: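 Secreted TNF-alpha from compound-treated THP-1 cells (17 hrs, 37 C) was quantified with a homogeneous time-resolved fluorescence antibody assay.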

[2] = qHTS assay to identify small molecules that stimulate interleukin-8 (IL-8) secretion (AID 651758; active = well fitted activation curve with a large enough effect in the signal ratio; the % refers to the signal ratio; note: 0% is about no effect)
In short: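 THP-1 cells (2000/well) exposed to compound 16 h at 37 C; secreted IL-8 then detected by HTRF with cryptate- and XL665-labelled anti-IL-8 antibody pair after 1-3 h at room temperature.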

[3] = qHTS assay for environmental chemicals that activate the Aryl hydrocarbon Receptor (AhR) signaling pathway (AID 651777); details: 1A2-DRE human hepatoma cells, luciferase, 24 h; activation: active compounds read high; note: % of control where 0% means no effect; nearly all actives have a fitted effect of over 15% in size
In short: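 Stable CYP1A2 promoter/DRE-luciferase human hepatoma line treated 24 hr; One-Glo luminescence, 30 min RT.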

[4] = biological target: Peroxisome proliferator-activated receptor alpha (Homo sapiens) (UniProt Q07869); assay: qHTS assay for small molecule agonists of the peroxisome proliferator-activated receptor alpha (PPARalpha) signaling pathway (AID 651778); details: PathHunter PPARalpha complementation, chemiluminescence, 6 h; active compounds read high; note: % of control where 0% means no effect
Sequence of Peroxisome proliferator-activated receptor alpha (Homo sapiens) (Q07869 whole entry, looked up, the tested form may be a part): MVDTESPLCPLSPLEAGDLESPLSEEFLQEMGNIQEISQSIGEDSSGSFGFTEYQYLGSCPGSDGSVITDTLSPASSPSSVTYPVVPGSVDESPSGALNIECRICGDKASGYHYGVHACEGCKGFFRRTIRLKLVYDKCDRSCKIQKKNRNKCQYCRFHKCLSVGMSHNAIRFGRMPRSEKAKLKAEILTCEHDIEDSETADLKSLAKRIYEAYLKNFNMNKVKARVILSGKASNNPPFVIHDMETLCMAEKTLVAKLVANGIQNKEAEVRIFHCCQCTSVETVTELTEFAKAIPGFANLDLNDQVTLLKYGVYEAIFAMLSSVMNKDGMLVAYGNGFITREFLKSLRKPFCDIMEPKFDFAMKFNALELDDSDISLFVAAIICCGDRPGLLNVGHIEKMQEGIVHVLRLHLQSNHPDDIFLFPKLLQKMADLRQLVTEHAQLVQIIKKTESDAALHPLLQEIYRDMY
In short: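 Enzyme-fragment complementation assay in which ligand-bound PPARalpha translocates and forms an active enzyme that generates chemiluminescence. Cells were plated overnight, exposed to compound for 6 hr at 37 C, and then given detection reagent for 60 min at room temperature.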

[5] = biological target: Nuclear receptor ROR-gamma (Homo sapiens) (UniProt P51449); assay: qHTS assay for small molecule antagonists of the retinoid-related orphan receptor gamma (ROR-gamma) signaling pathway (AID 651802); note: nearly all actives have a fitted effect of over 60% in size; note: potency is the fitted concentration of half-maximal effect
Sequence of Nuclear receptor ROR-gamma (Homo sapiens) (P51449 whole entry, looked up): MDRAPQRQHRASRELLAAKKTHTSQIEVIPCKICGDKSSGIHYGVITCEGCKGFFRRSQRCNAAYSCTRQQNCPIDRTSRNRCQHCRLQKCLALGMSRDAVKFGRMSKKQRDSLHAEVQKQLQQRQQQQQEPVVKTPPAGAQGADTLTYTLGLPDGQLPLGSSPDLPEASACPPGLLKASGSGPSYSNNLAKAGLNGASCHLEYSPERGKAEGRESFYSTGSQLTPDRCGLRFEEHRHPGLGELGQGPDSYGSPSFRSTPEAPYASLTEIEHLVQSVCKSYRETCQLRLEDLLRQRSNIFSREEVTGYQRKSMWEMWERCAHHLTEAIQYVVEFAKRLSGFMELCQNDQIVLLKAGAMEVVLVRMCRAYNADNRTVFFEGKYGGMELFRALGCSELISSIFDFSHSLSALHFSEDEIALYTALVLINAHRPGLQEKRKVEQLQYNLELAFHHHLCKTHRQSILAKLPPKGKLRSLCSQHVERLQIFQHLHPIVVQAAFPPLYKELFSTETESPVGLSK
In short: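 Antagonism is scored as a fall in luminescence from a RORE-luciferase reporter in CHO cells expressing ROR under a TET-inducible promoter, measured 16hr after doxycycline induction in the presence of compound.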

[6] = qHTS assay for small molecule agonists of the antioxidant response element (ARE) signaling pathway measured by Nrf2-dependant transcriptional activity (AID 720636; active = well fitted curve in the direction sought with a large enough effect in the repeat runs; an effect the other way counts as inactive or inconclusive;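 note: HepG2 cells with an ARE-driven luciferase reporter; % of control where 0% means no effect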)
In short: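 Reporter gene assay, HepG2 ARE-luc: 16 hr compound, 37 C, 5% CO2; read-out luciferase luminescence.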

[7] = qHTS assay for small molecule antagonists of the retinoid-related orphan receptor gamma (ROR-gamma) signaling pathway - cell viability counter screen (AID 720652; active = well fitted curve in the direction sought with a large enough effect in the repeat runs; an effect the other way counts as inactive or inconclusive;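 note: CHO reporter cells with doxycycline-induced ROR-gamma expression; series mostly up to about 92 µM; compound exposure lasted 16 hr before ATP read; % is set by controls: 0 for no effect and ±100 for the full control effect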)
In short: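 Cytotoxicity is quantified via intracellular ATP (CellTiter-Glo luminescence) in doxycycline-induced CHO ROR response element-luciferase reporter cells treated with compound for 16 hr at 37 C, 5% CO2.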

[8] = qHTS assay for small molecule agonists of the antioxidant response element (ARE) signaling pathway measured by Nrf2-dependant transcriptional activity - cell viability counter screen (AID 720653; active = well fitted curve in the direction sought with a large enough effect in the repeat runs; an effect the other way counts as inactive or inconclusive; note: % is set by controls: 0 for no effect and ±100 for the full control effect); details: ARE-bla HepG2 viability, CellTiter-Glo ATP luminescence, 16 h; active compounds read low
In short: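 ARE-bla HepG2 cells treated with compounds for 16 h at 37C; this counter screen measures viability as intracellular ATP by CellTiter-Glo luminescence after 30 min at room temperature.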

[9] = qHTS assay for cell viability of HEK293 cells (AID 743288); details: ATP luminescence (CellTiter-Glo), 18 h, active compounds read low; note: % is set by controls: 0 for no effect and ±100 for the full control effect; nearly all actives have a fitted effect of over 50% in size
In short: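 HEK293 parental, 2,000 cells/well; ≥5 h pre-incubation 37 C; pintool compound addition; 18 h, 37 C; CellTiter-Glo 30 min RT; luminescence read.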

[10] = qHTS assay for small molecule disruptors of the mitochondrial membrane potential - 5 hr assay (AID 651755; calls by dose curve; note: % is set by controls: 0 for no effect and ±100 for the full control effect; nearly all actives have a fitted effect of over 40% in size)
In short: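 HepG2 cells (2,000/well), attached overnight, exposed to compound 5 hr at 37C, then Mito-MPS dye 30 min. Fluorescence read for monomers (490/535 nm) and aggregates (540/590 nm).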

CCC(C)=O
inactive: Potency [1] | Potency [2] | activation [3] -0.131% | max response [4] -7.5% | Potency [5] | outcome [6] | Potency [7] | max response [8] -4.32% | max response [9] 4.69%

CC(=C/C=C/C(C)=C/C=C/C=C(C)/C=C/C=C(C)/C=C/C(=O)O)/C=C/C(=O)O
inactive: Potency [1] | activation [3] 2.66% | max response [4] 2.34% | Potency [5] | outcome [6] | Potency [7] | max response [8] -9.67% | max response [9] -2.36%

Oc1cccc(Nc2ccccc2)c1
inactive: activation [3] 4.89% | max response [4] -0.0901% | Potency [5] | outcome [6] | Potency [7] | max response [8] -2.76% | max response [9] 2.73%

C[C@@H]1O[C@@H](O[C@@H]2[C@@H](O)[C@H](OCCc3ccc(O)c(O)c3)O[C@H](CO[C@@H]3O[C@H](CO)[C@@H](O)[C@H](O)[C@H]3O)[C@H]2OC(=O)/C=C/c2ccc(O)c(O)c2)[C@H](O)[C@H](O)[C@H]1O
inactive: Potency [10] | max response [4] 0.275% | Potency [5] | outcome [6] | max response [8] -6.98% | max response [9] -6.2%

Cc1cccc2sc(N)nc12
inactive: Potency [10] | max response [4] -1.18% | Potency [5] | outcome [6] | max response [8] -5.19% | max response [9] 2.69%

O=c1[nH][nH]c(=O)c2cc([N+](=O)[O-])ccc12
inactive: Potency [1] | activation [3] 1.03% | max response [4] -4.9% | Potency [5] | outcome [6] | Potency [7] | max response [8] 5.62% | max response [9] -7.38%

O=Cc1c(Cl)cccc1Cl
active: Potency [5] 16.8 µM
inactive: Potency [1] | activation [3] 1.15% | max response [4] 25.1% | outcome [6] | Potency [7] | max response [8] 11.9% | max response [9] -9.95%

CCC=O
inactive: Potency [10] | max response [4] -0.926% | Potency [5] | outcome [6] | Potency [7] | max response [8] -3.76% | max response [9] 1.05%

CC(N)CN (configuration not stated)
inactive: Potency [1] | Potency [2] | activation [3] -0.27% | max response [4] -3.51% | outcome [6] | Potency [7] | max response [8] 0.44% | max response [9] -8.09%

COc1cccc2sc(N)nc12
inactive: Potency [1] | max response [4] -2.03% | Potency [5] | outcome [6] | Potency [7] | max response [8] 1.42% | max response [9] -3.84%

Nc1cccc(N)c1
inactive: Potency [1] | activation [3] 4.51% | max response [4] -0.676% | Potency [5] | outcome [6] | max response [8] -7.64% | max response [9] 5.39%

Nc1ccc(Cl)cc1[N+](=O)[O-]
inactive: Potency [1] | activation [3] 1.69% | max response [4] -2.8% | outcome [6] | max response [8] 0.225% | max response [9] -4.72%

Cc1cc([N+](=O)[O-])ccc1N
inactive: Potency [1] | activation [3] 0.911% | max response [4] -7.44% | outcome [6] | Potency [7] | max response [8] -20.9% | max response [9] -5.02%

Cc1cscn1
inactive: Potency [1] | activation [3] 1.08% | max response [4] -1.32% | outcome [6] | Potency [7] | max response [9] -3.62%

C1CCOC1
inactive: outcome [6] | max response [8] 5.55% | max response [9] -1.37%

CCOC(=O)OCC
inactive: Potency [1] | Potency [2] | activation [3] 0.303% | max response [4] 3.76% | outcome [6] | Potency [7] | max response [8] 2.96% | max response [9] 1.3%

Cc1ccc([N+](=O)[O-])c(N)c1
inactive: Potency [10] | max response [4] -3.68% | Potency [5] | outcome [6] | max response [8] 6.11% | max response [9] -6.54%

COc1ccc(N)c(OC)c1
inactive: activation [3] 3.03% | max response [4] 4.7% | Potency [5] | outcome [6] | max response [8] 4.1% | max response [9] 1.67%

COC(=O)CCCC(=O)OC
inactive: Potency [1] | max response [4] -1.53% | Potency [5] | outcome [6] | Potency [7] | max response [9] -4.02%

C=CCOC(=O)CCCCCCCC
inactive: Potency [1] | Potency [2] | activation [3] -2.14% | max response [4] -0.94% | Potency [5] | outcome [6] | max response [8] 3.3% | max response [9] -7.54%

From PubChem BioAssay (NCATS)
